From the supplement of paper PMC10849652 come the findings set out here.

The full data set covers some 8,800 targets. This sample favours those with a hit. About 0.5% of all pairs of compound and target were hits. A number with no mark means an inactive call.

What all share (test): log2 fold change, soluble protein after heating vs DMSO (PISA); higher = thermal stabilisation; K562 lysate, 10 uM; active = over 0.2 and 3.5 SD of the protein, either way, in both replicates (recomputed)
Compound in assay [1]: NCC(=O)Nc1ccc(-n2nc(C(F)(F)F)cc2-c2ccc3c(ccc4ccccc43)c2)cc1
An outline of the steps:
(§1)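 Pellets of K562 cells were dounce-homogenised in PBS pH 7.4 with 1 mM MgCl2, and the crude extract was held at 1 mg/mL protein for a 30 min treatment with 10 μM compound. Aliquots were heated for 3 min over 48°C-58°C and pooled before NP-40 was added to 0.5% at 4°C. The supernatant from 21,000xg for 90 min was quantified by TMTpro 16plex LC-MS/MS with channel sums equalised. Values are reported from duplicates as log-two fold change in thermal stability relative to solvent controls.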

Compound in another assay: O=C(CCCCCCC(=O)Nc1ccccc1)NO [vorinostat]
An outline of the steps: as §1

Compound in another assay: O=C(O)c1ccc2c(c1)nc(Nc1cccc(Cl)c1)c1ccncc12 [silmitasertib]
An outline of the steps: as §1

Compound in assay [2]: O=C1NC(=O)C(c2cnc3ccccn23)=C1c1cn2c3c(cc(F)cc13)CN(C(=O)N1CCCCC1)CC2
An outline of the steps:
as §1

Compound in the next assay: c1cn2cc(-c3ccc4cn[nH]c4c3)nc(Nc3ccc(N4CCOCC4)cc3)c2n1 [entospletinib]
An outline of the steps:
as §1

Sequence of UniProt Q13322 (Q13322 whole entry, looked up): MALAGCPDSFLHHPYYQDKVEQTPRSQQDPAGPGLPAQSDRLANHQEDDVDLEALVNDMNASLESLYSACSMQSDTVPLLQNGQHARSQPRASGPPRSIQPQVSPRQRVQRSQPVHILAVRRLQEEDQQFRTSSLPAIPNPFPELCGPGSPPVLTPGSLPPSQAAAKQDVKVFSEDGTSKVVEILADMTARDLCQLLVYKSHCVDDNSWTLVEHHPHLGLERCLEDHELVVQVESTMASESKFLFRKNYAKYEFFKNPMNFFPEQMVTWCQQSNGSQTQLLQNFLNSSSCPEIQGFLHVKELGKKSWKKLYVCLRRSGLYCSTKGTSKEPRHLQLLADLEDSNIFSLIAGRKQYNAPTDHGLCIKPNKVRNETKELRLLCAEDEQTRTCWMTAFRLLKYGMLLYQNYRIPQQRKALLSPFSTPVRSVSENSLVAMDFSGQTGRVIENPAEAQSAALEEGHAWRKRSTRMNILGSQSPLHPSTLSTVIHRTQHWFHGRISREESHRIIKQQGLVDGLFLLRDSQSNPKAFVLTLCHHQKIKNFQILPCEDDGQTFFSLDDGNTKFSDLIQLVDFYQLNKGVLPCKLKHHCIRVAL
Sequence of UniProt Q99714 (Q99714 whole entry, looked up): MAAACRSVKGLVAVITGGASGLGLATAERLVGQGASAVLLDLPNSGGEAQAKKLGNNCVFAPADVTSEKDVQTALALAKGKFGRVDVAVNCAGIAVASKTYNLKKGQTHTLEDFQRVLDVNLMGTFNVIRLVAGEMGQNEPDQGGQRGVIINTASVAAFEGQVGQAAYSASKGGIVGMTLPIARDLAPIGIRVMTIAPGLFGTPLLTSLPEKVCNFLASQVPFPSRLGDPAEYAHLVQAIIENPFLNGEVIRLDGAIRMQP
Sequence of UniProt A6NDN3 (A6NDN3 whole entry, looked up): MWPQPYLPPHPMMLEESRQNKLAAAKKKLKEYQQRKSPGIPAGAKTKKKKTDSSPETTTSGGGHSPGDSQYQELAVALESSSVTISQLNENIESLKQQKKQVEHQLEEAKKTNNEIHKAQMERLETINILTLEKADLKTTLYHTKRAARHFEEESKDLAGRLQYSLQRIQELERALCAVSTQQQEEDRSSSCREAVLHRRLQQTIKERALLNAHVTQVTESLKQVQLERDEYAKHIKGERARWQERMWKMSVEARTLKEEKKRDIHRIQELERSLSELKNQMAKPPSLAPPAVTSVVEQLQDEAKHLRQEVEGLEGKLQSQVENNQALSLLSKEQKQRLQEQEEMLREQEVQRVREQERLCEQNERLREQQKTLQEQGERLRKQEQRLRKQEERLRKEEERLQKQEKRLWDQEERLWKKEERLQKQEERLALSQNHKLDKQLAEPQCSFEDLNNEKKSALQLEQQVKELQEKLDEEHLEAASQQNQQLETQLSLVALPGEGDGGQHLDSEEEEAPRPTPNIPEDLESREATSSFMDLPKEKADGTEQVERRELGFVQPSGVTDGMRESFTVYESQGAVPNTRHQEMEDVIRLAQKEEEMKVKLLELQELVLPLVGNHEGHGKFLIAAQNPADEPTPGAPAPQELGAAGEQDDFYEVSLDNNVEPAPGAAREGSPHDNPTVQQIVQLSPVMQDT
Sequence of UniProt P26583 (P26583 whole entry, looked up): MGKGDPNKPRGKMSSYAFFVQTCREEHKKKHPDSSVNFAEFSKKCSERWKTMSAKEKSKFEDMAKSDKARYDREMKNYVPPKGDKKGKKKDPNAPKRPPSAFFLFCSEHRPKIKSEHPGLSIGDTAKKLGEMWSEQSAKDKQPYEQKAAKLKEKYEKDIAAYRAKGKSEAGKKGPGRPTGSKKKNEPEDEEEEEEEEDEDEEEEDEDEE
Sequence of UniProt P19367 (P19367 whole entry, looked up): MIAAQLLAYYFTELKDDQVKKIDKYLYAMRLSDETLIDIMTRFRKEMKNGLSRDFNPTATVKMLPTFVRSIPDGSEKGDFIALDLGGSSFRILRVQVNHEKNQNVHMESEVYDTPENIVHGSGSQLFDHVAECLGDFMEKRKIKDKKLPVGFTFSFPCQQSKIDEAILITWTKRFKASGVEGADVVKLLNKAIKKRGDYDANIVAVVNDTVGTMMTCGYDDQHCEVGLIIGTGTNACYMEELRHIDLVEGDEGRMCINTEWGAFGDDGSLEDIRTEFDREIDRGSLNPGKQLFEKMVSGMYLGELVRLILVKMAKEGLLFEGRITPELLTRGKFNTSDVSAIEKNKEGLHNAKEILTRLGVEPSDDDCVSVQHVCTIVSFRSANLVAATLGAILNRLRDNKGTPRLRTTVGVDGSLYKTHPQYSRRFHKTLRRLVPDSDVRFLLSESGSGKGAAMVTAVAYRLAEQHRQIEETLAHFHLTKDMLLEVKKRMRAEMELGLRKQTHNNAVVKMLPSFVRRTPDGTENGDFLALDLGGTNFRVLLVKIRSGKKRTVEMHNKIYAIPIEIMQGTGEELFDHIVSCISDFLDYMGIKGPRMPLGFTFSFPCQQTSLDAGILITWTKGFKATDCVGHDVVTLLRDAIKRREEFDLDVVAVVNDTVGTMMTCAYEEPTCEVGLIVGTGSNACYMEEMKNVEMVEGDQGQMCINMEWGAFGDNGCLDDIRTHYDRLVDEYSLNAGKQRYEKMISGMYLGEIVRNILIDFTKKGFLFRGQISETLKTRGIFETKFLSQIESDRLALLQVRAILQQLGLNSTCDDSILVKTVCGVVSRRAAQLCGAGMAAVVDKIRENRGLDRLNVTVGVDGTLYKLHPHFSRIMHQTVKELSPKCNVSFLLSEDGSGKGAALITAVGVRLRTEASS

Consider HMGB2 (UniProt P26583), for which the log2 fold change in assay [1] was 0.004; with vorinostat, 0.122; in the assay with silmitasertib, -0.052; in assay [2], 0.047; in the assay with entospletinib, 0.003.
With GRB10 (UniProt Q13322), the log2 fold change in assay [1] was -0.001; with vorinostat it was -0.402 (active); in the assay with silmitasertib, 0.065; in assay [2] it was 0.008; in the assay with entospletinib it was 0.007.
As for GOLGA6B (UniProt A6NDN3), the log2 fold change in assay [1] was 0.019; with vorinostat, 0.117; in the assay with silmitasertib it was -0.002; in assay [2], 0.353 (active); with entospletinib it was -0.084.
As to HK1 isoform 2 (UniProt P19367), the log2 fold change in assay [1] was 0.012; in the assay with vorinostat, -0.264 (active); with silmitasertib it was 0.028; in assay [2], -0.002; with entospletinib, 0.011.
For the target HSD17B10 (UniProt Q99714), the log2 fold change in assay [1] was 0.04; in the assay with vorinostat, -0.826 (active); with silmitasertib, -0.011; in assay [2], -0.025; with entospletinib, -0.004.
